Data as given in PubChem BioAssay (NCI).
This is part of a sample that, as a whole, favours compounds with a hit. Of some 79,000 tested, about 15% had one in any assay. The source made the active and inactive calls. No stated cut-off is given here; in the data, active means growth inhibition above about 70%; inactive means the rest.

Assay: NCI Yeast Anticancer Drug Screen. Data for the sgs1 strain (AID 173);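 further: 0% = growth of vehicle-only control cultures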
Details: S. cerevisiae sgs1 mutant, at 1.2 µM, active compounds read high
Method in brief: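 Yeast mutant strains carrying defined defects in DNA damage repair or cell cycle control were exposed to test compounds. Growth inhibition was scored against vehicle-treated controls.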

| SMILES | growth inhibition |
| --- | --- |
| CN(C)c1ccc(C2CC(C)(O)Oc3cc4c(cc32)OCO4)cc1 (configuration not stated) | -1% (inactive) |
| O=P(NC1CCCCC1)(OCc1ccccc1)OCc1ccccc1 | 0% (inactive) |
| COc1oc(C(=O)NC2CCCCC2)c(-c2ccc(Cl)cc2)c1S(=O)(=O)c1ccccc1 | -4% (inactive) |
| C[Si](C)(C)/C=C/CCNC(C#N)c1ccccc1 (configuration not stated) | -19% (inactive) |
| CCOc1ccc(NC(=O)C2=C(C)NC(C)=C(C(=O)Nc3ccc(OCC)cc3)C2c2cccc([N+](=O)[O-])c2)cc1 | -2% (inactive) |
| CN(C)CCOC1(Cc2ccc(F)cc2)CCC(C(C)(C)C)CC1 (configuration not stated) | 32% (inactive) |
| CC1(C)CC(=O)C(/C=N/c2nc(-c3ccccc3)cs2)=C(O)C1 | 2% (inactive) |
| CC(=O)Nc1ccc2c(c1)Cc1cc(N=C3C=CC(=O)O3)ccc1-2 | 14% (inactive) |
| O=C1C=C(Cl)C(=O)C(c2ccc(Cl)cc2)=C1 | 18% (inactive) |
| CNCCCNc1c2ccccc2nc2cccc([N+](=O)[O-])c12 | 67% (inactive) |
| CCCCCCCCCCCC(O)S(=O)(=O)O (configuration not stated) | 1% (inactive) |
| CC(C)OC(=O)c1ccc(CCc2cc(O)c(Br)cc2O)cc1 | 47% (inactive) |
| CCc1cc(O)c(Cl)c(C)c1Cl | -4% (inactive) |
| C(=Nc1ccc(-c2cc(-c3ccccc3)nc3ccc4ccccc4c23)cc1)c1ccccc1 | 28% (inactive) |
| CSc1nc(C)c(CCOC(C)=O)c(N=P(c2ccccc2)(c2ccccc2)c2ccccc2)n1 | 7% (inactive) |
| CS(=O)(=O)SCc1ccc([N+](=O)[O-])cc1 | -3% (inactive) |

| SMILES | growth inhibition |
| --- | --- |
| Cc1cc(-c2cc(C)c(O)c(C(C)(C)C)c2)cc(C(C)(C)C)c1O | -20% (inactive) |
| Nc1cc(N)c(N=Nc2cccc3c(S(=O)(=O)O)cccc23)cc1N=Nc1cc([N+](=O)[O-])ccc1O | -7% (inactive) |
| Nc1ccc(F)cc1S | -16% (inactive) |
| Brc1ccccc1-c1ncc(-c2ccccc2)o1 | -1% (inactive) |
| COc1cc(C2SCC(=O)N2c2ccc(-c3ccc(-n4c(-c5ccccc5)nc5ccccc5c4=O)cc3)cc2)ccc1O (configuration not stated) | -3% (inactive) |
| Nc1ncnc2c1ncn2C1OC(CO)CC1O (configuration not stated) | -14% (inactive) |
| CCOC(=O)C1N=[N+](c2ccccc2)C(=O)/C1=C\n1c(=S)[nH]c2ccc([N+](=O)[O-])cc21 (configuration not stated) | 0% (inactive) |
| O=C(NNc1ccccc1)c1ccc(Cl)c(Cl)c1 | -3% (inactive) |
| Cc1ccc(CC2(OCCN(C)C)CCC(C(C)(C)C)CC2)cc1 (configuration not stated) | 24% (inactive) |
| C[C@]12CC[C@H](O)CC1=CC[C@@H]1C2CC[C@]2(C)C(=O)NC(=O)CC12 (some centres not stated) | 17% (inactive) |
| CCCC/C=C/C(C)(C(=O)OCC)C(=O)OCC | -3% (inactive) |
| O=C(/C=C(/c1ccccc1)N1CCCCC1)c1ccccc1 | -1% (inactive) |
| COc1c(O)c(C=O)c(Br)c(C=O)c1O | -2% (inactive) |
| Cc1ccc(Cl)cc1NC(=O)OCCN(C)C(=O)Nc1cc(Cl)ccc1C | -22% (inactive) |
| Cc1nc2ccccc2nc1NNc1ccccc1 | 1% (inactive) |

Same assay, conditions: S. cerevisiae sgs1 mutant, at 3.7 µM, active compounds read high

| SMILES | growth inhibition |
| --- | --- |
| CN(C)c1ccc(C2CC(C)(O)Oc3cc4c(cc32)OCO4)cc1 (configuration not stated) | 7% (inactive) |
| O=P(NC1CCCCC1)(OCc1ccccc1)OCc1ccccc1 | -1% (inactive) |
| COc1oc(C(=O)NC2CCCCC2)c(-c2ccc(Cl)cc2)c1S(=O)(=O)c1ccccc1 | -1% (inactive) |
| C[Si](C)(C)/C=C/CCNC(C#N)c1ccccc1 (configuration not stated) | -15% (inactive) |
| CCOc1ccc(NC(=O)C2=C(C)NC(C)=C(C(=O)Nc3ccc(OCC)cc3)C2c2cccc([N+](=O)[O-])c2)cc1 | 0% (inactive) |
| CN(C)CCOC1(Cc2ccc(F)cc2)CCC(C(C)(C)C)CC1 (configuration not stated) | 16% (inactive) |
| CC1(C)CC(=O)C(/C=N/c2nc(-c3ccccc3)cs2)=C(O)C1 | 5% (inactive) |
| CC(=O)Nc1ccc2c(c1)Cc1cc(N=C3C=CC(=O)O3)ccc1-2 | 34% (inactive) |
| O=C1C=C(Cl)C(=O)C(c2ccc(Cl)cc2)=C1 | 37% (inactive) |
| CNCCCNc1c2ccccc2nc2cccc([N+](=O)[O-])c12 | 84% (active) |
| CCCCCCCCCCCC(O)S(=O)(=O)O (configuration not stated) | -2% (inactive) |
| CC(C)OC(=O)c1ccc(CCc2cc(O)c(Br)cc2O)cc1 | 60% (inactive) |
| CCc1cc(O)c(Cl)c(C)c1Cl | 6% (inactive) |
| C(=Nc1ccc(-c2cc(-c3ccccc3)nc3ccc4ccccc4c23)cc1)c1ccccc1 | 18% (inactive) |
| CSc1nc(C)c(CCOC(C)=O)c(N=P(c2ccccc2)(c2ccccc2)c2ccccc2)n1 | 3% (inactive) |
| CS(=O)(=O)SCc1ccc([N+](=O)[O-])cc1 | 39% (inactive) |

| SMILES | growth inhibition |
| --- | --- |
| Cc1cc(-c2cc(C)c(O)c(C(C)(C)C)c2)cc(C(C)(C)C)c1O | -8% (inactive) |
| Nc1cc(N)c(N=Nc2cccc3c(S(=O)(=O)O)cccc23)cc1N=Nc1cc([N+](=O)[O-])ccc1O | 24% (inactive) |
| Nc1ccc(F)cc1S | -24% (inactive) |
| Brc1ccccc1-c1ncc(-c2ccccc2)o1 | -17% (inactive) |
| COc1cc(C2SCC(=O)N2c2ccc(-c3ccc(-n4c(-c5ccccc5)nc5ccccc5c4=O)cc3)cc2)ccc1O (configuration not stated) | 0% (inactive) |
| Nc1ncnc2c1ncn2C1OC(CO)CC1O (configuration not stated) | 2% (inactive) |
| CCOC(=O)C1N=[N+](c2ccccc2)C(=O)/C1=C\n1c(=S)[nH]c2ccc([N+](=O)[O-])cc21 (configuration not stated) | 1% (inactive) |
| O=C(NNc1ccccc1)c1ccc(Cl)c(Cl)c1 | -3% (inactive) |
| Cc1ccc(CC2(OCCN(C)C)CCC(C(C)(C)C)CC2)cc1 (configuration not stated) | 26% (inactive) |
| C[C@]12CC[C@H](O)CC1=CC[C@@H]1C2CC[C@]2(C)C(=O)NC(=O)CC12 (some centres not stated) | 45% (inactive) |
| CCCC/C=C/C(C)(C(=O)OCC)C(=O)OCC | -1% (inactive) |
| O=C(/C=C(/c1ccccc1)N1CCCCC1)c1ccccc1 | -1% (inactive) |
| COc1c(O)c(C=O)c(Br)c(C=O)c1O | 3% (inactive) |
| Cc1ccc(Cl)cc1NC(=O)OCCN(C)C(=O)Nc1cc(Cl)ccc1C | -21% (inactive) |
| Cc1nc2ccccc2nc1NNc1ccccc1 | 1% (inactive) |
